In paper PMC4336329 (PLoS ONE, 2015):
In all, about 310,000 compounds went through this assay and about 14,000 (4.5%) showed an effect of 50% or more. Effects have a minus sign here. The sample as a whole holds a higher share of strong results than the screen did.

These compounds were tested against human ether-à-go-go-related gene (hERG) potassium channel (human, UniProt Q12809) (assay: primary screen, population patch clamp on CHO cells stably expressing hERG; higher = less effect of the substance).
Sequence of human ether-à-go-go-related gene (hERG) potassium channel (Q12809 whole entry, looked up): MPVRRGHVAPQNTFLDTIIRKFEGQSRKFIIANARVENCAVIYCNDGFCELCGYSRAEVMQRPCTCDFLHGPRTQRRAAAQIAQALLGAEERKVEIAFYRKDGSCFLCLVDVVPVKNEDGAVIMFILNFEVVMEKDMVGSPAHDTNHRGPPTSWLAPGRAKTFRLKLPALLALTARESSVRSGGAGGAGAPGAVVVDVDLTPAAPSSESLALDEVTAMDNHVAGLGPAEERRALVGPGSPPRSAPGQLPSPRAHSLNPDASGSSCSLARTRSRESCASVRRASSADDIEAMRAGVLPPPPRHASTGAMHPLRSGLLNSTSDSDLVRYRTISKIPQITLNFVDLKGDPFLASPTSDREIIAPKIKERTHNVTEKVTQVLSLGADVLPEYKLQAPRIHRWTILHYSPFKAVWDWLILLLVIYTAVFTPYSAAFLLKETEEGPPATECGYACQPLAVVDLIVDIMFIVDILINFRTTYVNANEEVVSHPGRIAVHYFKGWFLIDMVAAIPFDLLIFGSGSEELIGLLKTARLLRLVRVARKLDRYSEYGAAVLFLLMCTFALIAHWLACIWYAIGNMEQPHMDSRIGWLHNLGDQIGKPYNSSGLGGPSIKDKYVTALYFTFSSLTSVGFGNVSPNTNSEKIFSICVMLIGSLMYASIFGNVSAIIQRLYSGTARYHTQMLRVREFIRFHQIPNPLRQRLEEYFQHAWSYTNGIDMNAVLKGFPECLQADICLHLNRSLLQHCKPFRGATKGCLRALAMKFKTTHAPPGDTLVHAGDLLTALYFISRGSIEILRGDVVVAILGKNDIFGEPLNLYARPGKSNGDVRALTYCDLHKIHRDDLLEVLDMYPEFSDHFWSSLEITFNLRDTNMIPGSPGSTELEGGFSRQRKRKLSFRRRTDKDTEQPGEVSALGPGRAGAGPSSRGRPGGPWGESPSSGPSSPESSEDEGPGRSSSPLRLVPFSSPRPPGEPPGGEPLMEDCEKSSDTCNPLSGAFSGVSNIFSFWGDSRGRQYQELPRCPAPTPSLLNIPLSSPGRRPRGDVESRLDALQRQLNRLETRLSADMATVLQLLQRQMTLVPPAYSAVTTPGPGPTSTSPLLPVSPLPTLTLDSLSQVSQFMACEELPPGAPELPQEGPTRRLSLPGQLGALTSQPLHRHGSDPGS
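Also: peak tail current of the secondary pulse compared with the same well before compound.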

Row | SMILES | hERG current change (%, negative = inhibition) at 10uM [%]
1 | COCCNC(=O)c1c(N)n(-c2cccc(C)c2)c2nc3ccccc3nc12 | -24.7
2 | CCOC(=O)c1c(C)[nH]c(C2=NNC(=NC3CC3)SC2)c1C | -30.1
3 | COC(=O)c1ccc(C(=O)OC)c(NC(=S)N2CCN(c3ccc(F)cc3)CC2)c1 | -24
4 | C/C(Cn1nc([N+](=O)[O-])cc1C)=N\NC(=O)COc1c(Cl)cc(Cl)cc1Cl | -68
5 | Cc1c(/C=N/NC(N)=O)c2ccccn2c1C(=O)c1ccc(F)cc1 | -5.23
6 | O=C(CSc1nnc(-c2cccnc2)n1Cc1ccccc1)NCc1ccco1 | -1.17
7 | COc1ccccc1CNC(=O)Cn1cnnn1 | 14.5
8 | CCC(C)(C)NC(=O)C(c1cccnc1)N(C(=O)c1csnn1)c1ccccc1 (stereo not drawn) | -22.7
9 | CC(=O)Nc1ccc(N2C(=O)CSC2c2ccc([N+](=O)[O-])cc2)cc1 (stereo not drawn) | -11.3
10 | Cc1ccc(NC(=O)c2ccc(-n3cncn3)c([N+](=O)[O-])c2)cc1 | -17.9
11 | CC(OCCN1CCCC1)(c1ccc(F)cc1)c1ccc(F)cc1.Cl | -63.1
12 | COc1ccc(/C=N/n2c(=O)[nH]c3c([nH]c4ccc(Br)cc43)c2=O)cc1CN1CCOCC1 | 5.45
13 | COc1ccccc1-c1nc(SCC(=O)O)n[nH]1 | -1.65
14 | c1ccc(-c2nc(N3CCCC3)nc3ccccc23)cc1 | 8.87
15 | Cc1ccc2c(c1)nnn2C1CCN(CC(=O)c2ccc(Cl)cc2)CC1 | -45.9
16 | CSc1cccc(NC(=O)C2CCN(S(=O)(=O)c3cnc[nH]3)CC2)c1 | 9.39
17 | O=C(Nc1cccc(-n2cnnn2)c1)c1cc(Cl)nc(Cl)c1 | -4.24
18 | CCCn1nnnc1NC(=O)c1ccc(C)cc1Cl | 5.02
19 | COc1ccc(NC(=S)N2CCN(c3ccccn3)CC2)cc1 | -0.967
20 | COc1cc(C(=O)Nc2c(C(=O)N3CCOCC3)oc3ccccc23)cc(OC)c1OC | -10
21 | O=C(c1ccco1)N1CCN(c2nc(-c3ccc(F)cc3)cs2)CC1 | -34.9
22 | CC1(C)CC(NC(=O)Nc2ccc([N+](=O)[O-])cc2)CC(C)(C)N1 | 9.76
23 | O=C(Cn1cc(SCc2ccc(Cl)cc2)c2ccccc21)N1CCOCC1 | -53.3

Row | SMILES | hERG current change (%, negative = inhibition) at 10uM [%]
24 | CC(=O)Nc1ccc(NC(=O)COc2ccc3c(c2)CCC3)cc1 | 24.5
25 | CCOc1ccccc1N1CCN(C(=O)COc2ccc3c(C)cc(=O)oc3c2)CC1 | -6.28
26 | CCN1CCN(c2ccc(NC(=O)c3cc(S(=O)(=O)N4CCCC4)ccc3Cl)cc2)CC1 | -27.7
27 | COc1ccc(OCC(=O)Nc2ccccc2N2CCN(C)CC2)cc1 | -38.6
28 | COc1ccc(OC)c(-c2nn(-c3ccccc3)cc2C(=O)NCC(c2ccco2)N2CCCC2)c1 (stereo not drawn) | -63.7
29 | O=C(NCCSCc1ccc(Cl)cc1)c1cccs1 | -63.7
30 | O=C1CC(c2ccccc2)CC(=NCCO)/C1=C(\O)CCCN1C(=O)c2ccccc2C1=O (stereo not drawn) | -71.9
31 | N#Cc1c(N)nc2c(c1N)CC(CO)O2 (stereo not drawn) | 22.6
32 | COc1ccc(C=NCCC2(O)CC(C)N(C)CC2C)cc1 (stereo not drawn) | 8.31
33 | NC(=S)N/N=C/c1ccc(C(F)(F)F)cc1 | 11
34 | CN1CCN(c2ccc(NC(=S)NC(=O)c3cccc4c(Br)cccc34)cc2)CC1 | 16.2
35 | Cc1ccc(-n2cc(CN(C)Cc3nccn3C)c(-c3cccc(C)c3)n2)cc1 | -16.1
36 | CC1(c2ccccc2)O[C@@H]2C[C@H]3[C@@H]4CCC5=CC(=O)C=C[C@]5(C)[C@@]4(F)[C@@H](O)C[C@]3(C)[C@]2(C(=O)CO)O1 (stereo partly drawn) | -78.6
37 | CC(=O)N1CCN(c2ccc(NC(=O)c3ccc([N+](=O)[O-])o3)cc2Cl)CC1 | -50
38 | OC(COc1ccccc1)Cn1c2ccccc2c2ccccc21 (stereo not drawn) | 6
39 | COc1cccc(CN2CCN(Cc3cc(OC)c(OC)cc3[N+](=O)[O-])CC2)c1.O=C(O)C(=O)O | -46.3
40 | CCCCCc1cc(=O)oc2c(C(CCN3CCCCC3)c3ccc(OC)cc3)c(OC)cc(OC)c12 (stereo not drawn) | -59.1
41 | COc1cc(OC)c(C2=NOC(C(=O)O)C2)cc1Cl (stereo not drawn) | 5.14
42 | CC(C)=CCCC(C)CN1CCC(O)CC1 (stereo not drawn) | -2.96
43 | O=C(NC1CCCCC1)N1CCc2[nH]c3ccccc3c2C1 | 3.15
44 | COc1cc(C(O)P(=O)(OCCC(C)C)c2ccc(N(C)C)cc2)cc(OC)c1OC (stereo not drawn) | 10.9
45 | CC(C)N(C(=O)CSc1nnc(NC(=O)C2CCC2)s1)C(C)C | -11.1
46 | CCCNC(=O)c1cn(CC)c2cc(N3CCN(C(=O)c4ccco4)CC3)c(F)cc2c1=O | -67

Row | SMILES | hERG current change (%, negative = inhibition) at 10uM [%]
47 | Cc1cc(C)c2nc(SC3CCOC3=O)cc(C)c2c1 (stereo not drawn) | 4.23
48 | Cc1ccc(CN2CCN(Cc3nc(C(C)C)cs3)CC2CCO)cc1 (stereo not drawn) | -68.5
49 | CC(=O)Nc1ccc(S(=O)(=O)N(C)c2ccccc2)cc1 | 0.318
50 | CCC(=O)Nc1ccc(S(=O)(=O)c2ccc(NC(=O)CC)cc2)cc1 | 0.428
51 | CCOC(=O)c1oc2ccccc2c1NC(=O)CN1CCOCC1 | 6.54
52 | O=C(O)C(O)C(O)C(=O)O.O=C(c1ccc(F)cc1)C1CCN(CCn2c(=O)[nH]c3ccccc3c2=O)CC1 | -51.8
53 | COc1ccc(N(C)S(=O)(=O)c2cccc(C(=O)Nc3nc(C)c(C(C)=O)s3)c2)cc1 | 7.14
54 | O=C(NNC(=S)NC(=O)c1ccccc1)c1cccc([N+](=O)[O-])c1 | 22.8
55 | COc1cc(CN(C)Cc2cccc3ccccc23)cc([N+](=O)[O-])c1O | 11.9
56 | c1ccc(-c2nc(NC3CCCC3)c3ccccc3n2)cc1 | 20.5
57 | O=C(O)CCCC(=O)N1N=C(c2c(-c3ccccc3)c3cc(Cl)ccc3[nH]c2=O)CC1c1cccs1 (stereo not drawn) | 23.2
58 | COc1ccccc1C(CC(=O)Nc1ccc(Cl)cc1)c1ccc(OC(C)C)cc1 (stereo not drawn) | 1.17
59 | COc1ccccc1OCC(=O)N1CCN(c2ccccc2OC)CC1 | 1.3
60 | CC(C)(C)NC(=O)NC(=O)CSc1nnc2ccccn12 | -2.98
61 | CC1(C)Cc2c(cnn2-c2ccc(F)cc2)C(NC(=O)C2CCC2)C1 (stereo not drawn) | -79.2
62 | O=C(CSc1nnc(-c2ccco2)n1Cc1ccccc1)OC1CCCCC1 | -92.1
63 | O=C(Cc1csc(NC(=O)c2ccc(F)cc2)n1)NO | -3.56
64 | CCc1nnc(NC(=O)C(=O)NCCOC(=O)c2ccccc2Cl)s1 | 5.68
65 | O=C(N/C(=C\c1ccc([N+](=O)[O-])cc1)C(=O)N1CCCCC1)c1ccc(Br)o1 | -72
66 | Cn1c(SCc2ccc([N+](=O)[O-])cc2)nc2c(c1=O)SCC2 | -67.5
67 | N#C/C(=C\c1ccc([N+](=O)[O-])cc1)C(=O)NCCCn1ccnc1 | -59.5
68 | C=CCn1c(SCc2ccccc2)nnc1-c1cccnc1 | -20.5
69 | Cc1cc(C)cc(OCC(=O)Nc2ccc(N3CCOCC3)cc2N2CCOCC2)c1 | -6.54

Row | SMILES | hERG current change (%, negative = inhibition) at 10uM [%]
70 | O=C(CCc1ccccc1)Nc1ccccc1C(=O)NCc1ccco1 | 0.64
71 | CCOc1ccc(N2C(=O)CN=C2Nc2ccccc2F)cc1 | 5.08
72 | CCCOc1ccc(C(=O)C(CN2CCOCC2)c2ccccc2)cc1 (stereo not drawn) | -8.97
73 | Cc1[nH]n(-c2ccccc2)c(=O)c1C=Nc1cnc2ccccc2c1 | -8.67
74 | COc1ccc(-c2cc(C(F)(F)F)n3ncc(C(=O)N(C)Cc4ccccc4)c3n2)cc1 | -17
75 | CCc1ccccc1N(C(=O)Cn1nnc2ccccc21)C(C(=O)NCCOC)c1ccco1 (stereo not drawn) | -7.99
76 | Cc1cc(C)n(-c2nnc(C)n2NC(=O)c2cccc(Cl)c2)n1 | 11.1
77 | Cc1ccc(S(=O)(=O)NCC(=O)N2CCN(c3ccc(F)cc3)CC2)cc1 | -10.2
78 | Cc1cc(C(=O)NCC(c2ccco2)N2CCCC2)c2ccccc2n1 (stereo not drawn) | 6.54
79 | COc1ccc(S(=O)(=O)N2CCOCC2)c(Cl)c1Cl | -18.3
80 | Cc1ccc(S(=O)(=O)N2CCC3(CC2)CC(=O)c2ccccc2O3)cc1 | -25.7
81 | COc1ccc(CNC(=O)CCCn2ccc3cc(S(=O)(=O)N4CCCC4)ccc32)cc1 | -52
82 | CCCSc1nnc2n(-c3ccccc3OC)c(=O)c3c4c(sc3n12)CCC4 | -56.8
83 | O=C(NCCc1ccccc1F)/C(=C/c1cccnc1)NC(=O)c1ccccc1 | -52.2
84 | CCCCCOC(=O)C1=C(C)Nc2nnnn2C1c1ccc(OC)c(OC)c1OC (stereo not drawn) | -41.4
85 | O=C(CNS(=O)(=O)c1ccc(Br)s1)N1CCN(c2ccc(F)cc2)CC1 | -25.2
86 | C=CCNc1cnn(-c2ccc(C)cc2)c(=O)c1Cl | -12.7
87 | CN(C)S(=O)(=O)c1ccc(Cl)c(NC(=O)CN2CCc3ccccc3C2)c1 | -12.7
88 | COCCNc1nnc(SC(C)C(=O)Nc2c(C)n(C)n(-c3ccccc3)c2=O)s1 (stereo not drawn) | 11.8
89 | COc1ccc(NC(=O)CC(C)C)c([N+](=O)[O-])c1 | -0.754
90 | CCC(C)N(C(=O)c1csnn1)C(C(=O)NC1CCCC1)c1ccc(F)cc1 (stereo not drawn) | 0.39
